In PubChem BioAssay AID1946 (Johns Hopkins Ion Channel Center, 2009) one finds activity change vs negative control data, which are given here for 73 compounds.

Out of some 2,400 compounds screened, about 180 (7.5%) were called active.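 How the source made its calls: active means readout below zero, meaning a drop past 3 SD under the dofetilide-free negative control mean; inactive means the rest.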 Only a selection was taken, and actives are over-represented in it overall.

Potassium voltage-gated channel subfamily KQT member 2 (Rattus norvegicus), sequence (O88943 whole entry, looked up): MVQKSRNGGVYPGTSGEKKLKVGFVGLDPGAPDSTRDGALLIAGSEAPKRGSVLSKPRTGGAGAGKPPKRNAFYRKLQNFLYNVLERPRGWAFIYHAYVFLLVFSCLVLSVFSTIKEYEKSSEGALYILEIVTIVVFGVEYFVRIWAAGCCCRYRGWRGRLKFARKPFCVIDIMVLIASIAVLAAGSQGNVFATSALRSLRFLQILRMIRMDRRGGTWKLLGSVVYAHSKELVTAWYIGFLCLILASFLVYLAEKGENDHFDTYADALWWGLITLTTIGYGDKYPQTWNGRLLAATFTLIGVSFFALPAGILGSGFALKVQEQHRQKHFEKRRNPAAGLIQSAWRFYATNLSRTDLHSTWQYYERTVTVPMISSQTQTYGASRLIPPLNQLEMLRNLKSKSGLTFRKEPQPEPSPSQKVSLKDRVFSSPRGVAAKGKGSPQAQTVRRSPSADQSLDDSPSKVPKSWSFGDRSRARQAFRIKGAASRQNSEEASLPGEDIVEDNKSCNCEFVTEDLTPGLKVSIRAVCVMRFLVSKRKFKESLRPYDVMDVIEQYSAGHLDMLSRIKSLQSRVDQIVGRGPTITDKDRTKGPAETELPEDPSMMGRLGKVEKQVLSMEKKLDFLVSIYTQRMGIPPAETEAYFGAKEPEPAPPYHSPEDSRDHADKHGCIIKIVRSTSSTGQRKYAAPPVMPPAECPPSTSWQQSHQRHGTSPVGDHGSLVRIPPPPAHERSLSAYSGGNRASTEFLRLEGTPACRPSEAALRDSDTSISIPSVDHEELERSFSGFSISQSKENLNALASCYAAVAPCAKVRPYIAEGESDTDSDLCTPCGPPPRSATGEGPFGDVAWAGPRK

The assay has as its target Potassium voltage-gated channel subfamily KQT member 2 (Rattus norvegicus) (UniProt O88943). The assay is described as follows: KCNQ2 blockade in CHO cells – cell-based, FluxOR thallium flux, counter-screen for hERG block protector project, confirmation (AID 1946). The following applies: FluxOR thallium flux fluorescence, at 10 µM, active compounds read low, zero marks the 3-SD hit cutoff. (A counterscreen serves to expose hits that act by an unwanted route or on another target.)
Consider `CC1CCCCC1n1c(=S)[nH]c2ccccc2c1=O` (stereo not drawn), for which the activity change vs negative control was 28% (inactive).

`COc1ccccc1Nc1nnc(SCC(=O)Nc2nc(-c3ccc(F)cc3)cs2)s1`: the activity change vs negative control is 9.1% (inactive).

With `CSc1nc2sc3c(c2c(=S)[nH]1)CC(C)(C)OC3`, the activity change vs negative control is 95% (inactive).

As to `O=S(=O)(Nc1ccc(O)c2ccccc12)c1ccc(F)cc1`, the activity change vs negative control is 1.7% (inactive).

Regarding `Cc1ccc(C(C)C)c(OCc2n[nH]c(=S)o2)c1`, the activity change vs negative control was 32.2% (inactive).

With `Cc1cccc(/C=N/NC(=O)c2cc(Br)ccc2O)n1`, the activity change vs negative control is 23.8% (inactive).

Regarding `COc1ccc(S(=O)(=O)Nc2cccc(-n3cnnn3)c2)cc1`, the activity change vs negative control was 11.8% (inactive).

Take `COc1cc(OC)cc(C(=O)NNC(=O)C(=O)Nc2cc(OC)c(Cl)cc2OC)c1`: the activity change vs negative control was 71% (inactive).

In the case of `C[n+]1ccccc1/C=C/c1ccc(C#N)cc1`, the activity change vs negative control is 17.3% (inactive).

`CCOC(=O)NC(=S)Nc1ccc(C(C)(C)C)cc1Br`: the activity change vs negative control is 16.6% (inactive).

As to `O=C(Nn1cnnc1)c1ccncc1`, the activity change vs negative control is 12.7% (inactive).

As to `Cc1nc2ccccc2n1-c1ccccc1`, the activity change vs negative control was 19.5% (inactive).

Consider `Cc1ccc2nsnc2c1S(=O)(=O)Nc1cccc2nsnc12`, for which the activity change vs negative control was 27.1% (inactive).

For the compound `O=C(NC(=S)Nc1ccccc1N1CCCC1)c1ccccc1Br`, the activity change vs negative control is -8.3% (active).

As for `Cc1ccc(C(=O)Nc2sc3c(c2C(=O)O)CCCCC3)o1`, the activity change vs negative control is -2.5% (active).

As to `COCCNC(=O)C(c1ccc(C)o1)N(Cc1ccc(OC)cc1)C(=O)Cn1nnc2ccccc21` (stereo not drawn), the activity change vs negative control is 33.6% (inactive).

`CC1=CC(=O)C(C(C)C)=CC1=NC(=O)c1ccc(C)cc1`: the activity change vs negative control was -1% (active).

As to `O=c1[nH]c2ccccc2nc1C(F)(F)C(F)F`, the activity change vs negative control was 15.2% (inactive).

As for `O=C(CSc1ncnc2c1cnn2-c1ccc(Cl)cc1)NCc1ccc2c(c1)OCO2`, the activity change vs negative control was 12% (inactive).

Regarding `CCC(=O)N(CC)c1nc(-c2ccc(OC)cc2)cs1`, the activity change vs negative control was 60.4% (inactive).

For the compound `CCn1c(=S)[nH]c2sc3c(c2c1=O)CCCCC3`, the activity change vs negative control was 126% (inactive).

As for `Cc1cccc(N2CCN(C(=O)CNC(=O)c3cccc([N+](=O)[O-])c3)CC2)c1C`, the activity change vs negative control was 1.9% (inactive).

As to `CCOc1ccc(S(=O)(=O)N2CCN(Cc3ccc4c(c3)OCO4)CC2)cc1C`, the activity change vs negative control is -5.7% (active).

In the case of `CC(C)N(Cc1ccccc1)C(=S)NC(=O)C1(C)CC1(Cl)Cl` (stereo not drawn), the activity change vs negative control is 53.8% (inactive).

Consider `CC12CCC(C(=O)NCc3ccc4c(c3)OCO4)(CC1=O)C2(C)C` (stereo not drawn), for which the activity change vs negative control was 9.1% (inactive).

As to `Cc1ccc(CN2CCN(CC(=O)NC(C)c3ccc4c(c3)OCCO4)C2=O)cc1` (stereo not drawn), the activity change vs negative control is 38.3% (inactive).

Regarding `O=C(C1CC1)N1N=C(c2ccccc2)CC1(O)C(F)(F)C(F)(F)F` (stereo not drawn), the activity change vs negative control was 7.3% (inactive).

`CSc1nc(C)c2c(n1)N(c1ccc(C(C)C)cc1)CC2`: the activity change vs negative control was -2.7% (active).

As for `S=c1nc(Cc2ccccc2)[nH]c2ccccc12`, the activity change vs negative control was 98.8% (inactive).

`CCC1CCCCN1C(=S)NC(=O)c1cccc([N+](=O)[O-])c1` (stereo not drawn): the activity change vs negative control is 55.4% (inactive).

Take `COC(=O)CSc1nnc(COc2ccc3ccccc3c2)o1`: the activity change vs negative control is 11.8% (inactive).

For `COc1ccc(/C=C/C(=O)NC(=S)NNC(=O)c2cccs2)cc1`, the activity change vs negative control was 6.5% (inactive).

Turning to `COc1ccc(C(=O)NC2CC3CCCC(C2)N3Cc2ccccc2)cc1` (stereo not drawn), the activity change vs negative control was 3.9% (inactive).

Regarding `Cc1cccc(C(=O)NC(=S)N(C)C2CCCCC2)c1`, the activity change vs negative control was 46.3% (inactive).

Turning to `Cc1ccc(NS(=O)(=O)c2ccc(NC(=O)c3ccccc3C(=O)O)cc2)cc1C`, the activity change vs negative control is 10.8% (inactive).

For the compound `CNC(=O)CSc1nnc(-c2ccco2)n1-c1ccccc1`, the activity change vs negative control was 7% (inactive).

With `COc1ccc(-c2oc3ccccc3c(=O)c2OC(C)=O)cc1`, the activity change vs negative control is 38.6% (inactive).

Turning to `Cc1ccccc1NC(=O)CN1C(=O)S/C(=C\c2ccc(-c3cccc(C(=O)O)c3C)o2)C1=O`, the activity change vs negative control was -1% (active).

Turning to `CC1Cc2ccccc2N1C(=S)NC(=O)C1(C)CC1(Cl)Cl` (stereo not drawn), the activity change vs negative control is 59.5% (inactive).

As for `Nc1nnc(SCC(=O)OCc2ccc(F)cc2)s1`, the activity change vs negative control was -2.1% (active).

Take `O=C(CSc1nnc(NC(=O)c2ccc(S(=O)(=O)N3CCOCC3)cc2)s1)Nc1ccccc1C(F)(F)F`: the activity change vs negative control was 15.7% (inactive).

In the case of `COc1ccc(CCNC(=O)C(=O)Nc2ccc3c(c2)OCO3)cc1OC`, the activity change vs negative control was 8.8% (inactive).

Regarding `COc1ccc(NS(=O)(=O)c2ccc3ccccc3c2)c2ncccc12`, the activity change vs negative control was 2% (inactive).

As to `Nc1nc(O)c(N=Nc2ccc(S(N)(=O)=O)cc2)c(=O)[nH]1`, the activity change vs negative control is -2% (active).

For `O=c1[nH]c(C(Cl)(Cl)Cl)nc2ccc3ccccc3c12`, the activity change vs negative control was 37% (inactive).

Consider `Cc1ccc(/C=N/Nc2ccc(C(=O)O)cc2)o1`, for which the activity change vs negative control is 5.5% (inactive).

Take `COc1ccc(-n2nc(C(=O)NCC(=O)NCc3ccc(F)cc3)c3ccccc3c2=O)cc1OC`: the activity change vs negative control is 12.7% (inactive).

`COc1ccc(C(=O)NNC(=O)CSc2nnc(COc3ccccc3)n2C)cc1`: the activity change vs negative control was 6% (inactive).

Take `CSc1nc2c(c(=O)[nH]1)C(c1ccccc1Cl)CC(=O)N2` (stereo not drawn): the activity change vs negative control was 1.5% (inactive).

With `CN(Cc1ccccc1)C(=S)NC(=O)c1cccs1`, the activity change vs negative control is 31.2% (inactive).

`Cc1ccc(/C=C(\NC(=O)c2ccccc2)C(=O)N2CCCCC2)cc1`: the activity change vs negative control is -1.3% (active).

On to `COc1cccc(-n2nc(C(=O)O)c3ccccc3c2=O)c1`, for which the activity change vs negative control was 25.1% (inactive).

Consider `COc1cc(OC)cc(C(=O)NC(=S)N(Cc2ccccc2)C(C)C)c1`, for which the activity change vs negative control was 45.9% (inactive).

For the compound `O=c1c2ccccc2nc(-c2ccc(Cl)c(Cl)c2)n1O`, the activity change vs negative control is 91.4% (inactive).

On to `C=CCN(c1ccc(C(=O)NC(C)C)cc1)S(C)(=O)=O`, for which the activity change vs negative control was -2.3% (active).

Consider `O=C(CCCc1c[nH]c2ccccc12)Nc1ccc(S(=O)(=O)Nc2ncccn2)cc1`, for which the activity change vs negative control is -0.6% (active).

On to `COC(=O)CCn1[nH]c(=O)c2ccccc2c1=O`, for which the activity change vs negative control is 15.6% (inactive).

In the case of `CCC(C)N(C(=O)CSc1nnc(NC(C)C)s1)C1CCS(=O)(=O)C1` (stereo not drawn), the activity change vs negative control was -0.9% (active).

For `O=C(CSc1nc2ccccc2o1)NCc1n[nH]c(=O)c2ccccc12`, the activity change vs negative control was 19.1% (inactive).

Turning to `C=CCn1c(=S)[nH]c2scc(-c3ccc(C)o3)c2c1=O`, the activity change vs negative control was 102% (inactive).

`COc1cccc(C(=O)NNC(=O)C(=O)Nc2ccc(OC)cc2OC)c1`: the activity change vs negative control was 52.6% (inactive).

`Cc1ccccc1Cn1nc(C)c(NC(=O)c2ccccc2)c1C`: the activity change vs negative control is 73% (inactive).

As for `CCOc1ccc(C(C)NC(=S)NC2CCCCC2)cc1` (stereo not drawn), the activity change vs negative control is 40.9% (inactive).

On to `O=C(CCCOc1ccc(Cl)cc1Cl)Nc1ccccc1C(=O)O`, for which the activity change vs negative control is -11.5% (active).

As to `CCOc1ccc(-c2c(=O)n(O)c3ccccc3[n+]2[O-])cc1`, the activity change vs negative control is 83.3% (inactive).

For the compound `O=C(NC(=S)Nc1ccccc1Cl)c1ccco1`, the activity change vs negative control was 32.3% (inactive).

Regarding `Cc1cccc(N2C(=O)C(O)=C(C(=O)c3cccs3)C2c2cccc(Oc3ccccc3)c2)n1` (stereo not drawn), the activity change vs negative control is 11.3% (inactive).

For the compound `CS(=O)(=O)N(Cc1ccccc1)c1ccc(C(=O)Nc2ccc(C(N)=O)cc2)cc1`, the activity change vs negative control was 4.2% (inactive).

On to `Cc1oc(-c2cccs2)nc1CN1CCC(C(=O)N2CCCC2)CC1`, for which the activity change vs negative control was 12.1% (inactive).

For `CCN(C(=S)NC(=O)c1ccccc1Br)C1CCCCC1`, the activity change vs negative control was 93.4% (inactive).

Regarding `CNC(=O)CSc1nnc(-c2ccco2)n1-c1ccc(C)cc1`, the activity change vs negative control was -1.9% (active).

For the compound `O=C(/C=C/c1ccccc1)Nc1ccc(S(=O)(=O)N2CCOCC2)cc1`, the activity change vs negative control was 2% (inactive).

`COc1ccc(-c2c(C)c3ccc(OCC(C)=O)cc3oc2=O)cc1`: the activity change vs negative control was 4.2% (inactive).
